Screens: PubChem BioAssay, The Scripps Research Institute Molecular Screening Center
TEAD-YAP inh – TEAD-YAP interaction inhibition; HEK-TIYL cells, TEAD-Gal4/YAP UAS-luciferase luminescence; inhibition, % at 9.12 µM; hit rate 1.4% among 640,000; in the data active = inhibition above about 32%;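 note: 0% = median of test compound wells and 100% = reference inhibitor wells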
MITF primary – human MITF inhibition, primary screen; O75030; AlphaScreen MITF homodimerization, bead proximity signal; inhibition, % at 2.6 µM; hit rate 0.91% among 650,000; AID 1259374; in the data active = inhibition above about 50%;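 note: 0% = vehicle wells with protein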
Target sequence (O75030 whole entry, looked up): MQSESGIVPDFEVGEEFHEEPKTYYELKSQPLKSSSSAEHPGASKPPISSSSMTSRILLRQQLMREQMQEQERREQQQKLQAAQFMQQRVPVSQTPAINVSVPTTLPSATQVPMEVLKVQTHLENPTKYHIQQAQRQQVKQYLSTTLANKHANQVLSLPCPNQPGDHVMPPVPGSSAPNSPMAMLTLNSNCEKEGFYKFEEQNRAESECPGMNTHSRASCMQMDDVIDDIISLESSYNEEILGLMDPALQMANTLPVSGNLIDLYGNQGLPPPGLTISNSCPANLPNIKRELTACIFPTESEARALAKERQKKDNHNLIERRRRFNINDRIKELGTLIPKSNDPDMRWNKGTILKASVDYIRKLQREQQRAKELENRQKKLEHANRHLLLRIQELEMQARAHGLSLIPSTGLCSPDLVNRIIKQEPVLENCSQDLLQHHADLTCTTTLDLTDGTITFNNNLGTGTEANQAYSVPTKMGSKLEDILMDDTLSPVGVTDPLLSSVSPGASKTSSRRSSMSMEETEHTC
FBW7 act – human FBW7 E3 ligase activation, primary screen; Q969H0; normalized activity (activation), % at 26.1 µM; hit rate 0.13% among 650,000; AlphaScreen FBW7–phospho-cyclin E peptide binding, activator screen; AID 1259310; in the data active = normalized activity above about 1.9%;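 note: purified mutant Fbw7 with reduced substrate affinity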
GPR151 activ – human GPR151 activation; PathHunter beta-arrestin GPR151 cells, luminescence; activation, % at 11.2 µM; hit rate 1% among 650,000; AID 1508602; in the data active = activation above about 4.9%;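 note: 0% = median of compound wells and 100% = cells with positive control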
MITF inh conf – confirmation of human MITF inhibitors | shares compounds with MITF primary | AlphaScreen MITF homodimerization, biotin/His-MITF beads | inhibition, % at 2.6 µM | hit rate 16% among 4,700 | AID 1259372;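 active = inhibition above a cutoff derived from the DMSO control wells, cut at about 28% in these data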;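 note: 0% = MITF dimer wells with DMSO only; inhibitors lower the bead chemiluminescence by keeping MITF from dimerizing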
AS interf DR – optically interferes with AlphaScreen signal in dose response; shares compounds with MITF primary; AlphaScreen optical interference counterscreen, cell-free; IC50, µM; hit rate 6% among 480; AID 1259373; call rule not given here
AS interf ctr – counter-screen: compounds optically interfering with AlphaScreen | shares compounds with MITF primary | LysRS AlphaScreen counterscreen, signal interference, triplicate | inhibition, % at 2.6 µM | hit rate 7.6% among 4,700 | AID 1259376;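 active = inhibition above a cutoff derived from the DMSO control wells, cut at about 30% in these data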
* = called active by the depositor; · = no result shown. Compounds with a hit are over-represented: about 3.4% of the library has one in this group of screens.

SMILES	TEAD-YAP inh	MITF primary	FBW7 act	GPR151 activ	MITF inh conf	AS interf ctr	others
Cc1ccc2c(c1)cc1c(=O)n(CC(=O)NCCCN3CCCCC3)nc(C)n12	-5	63*	0	0	8	10
O=C(Nc1cccnc1)c1ccc(-c2ccc(Cl)cc2Cl)o1	-17	-4	0	2	·	·
O=C(NN1C(=O)c2ccccc2NC1c1ccccc1F)c1ccccc1 (configuration not stated)	-2	5	0	1	·	·
c1ccc(-c2ccccc2OCCCN2CCOCC2)cc1	3	91*	0	-1	20	20
CC(=O)Nc1ccc(NC(=O)CN(c2ccc(C(C)C)cc2)S(C)(=O)=O)cc1	-47	-14	0	-1	·	·
COc1cccc(CN2CCN(Cc3ccc(F)cc3)CC2)c1OC	-10	80*	0	-1	11	9
CCOc1ccccc1Nc1nnc(SCc2nc3ccccc3c(=O)[nH]2)s1	-9	4	0	-1	·	·
O=C(Cn1nc(-c2ccccc2)nc1-c1ccccc1)Nc1cccc([N+](=O)[O-])c1	-10	1	0	1	·	·
CCN(CC)C(=O)CN(Cc1ccccc1)S(=O)(=O)c1ccc(C)cc1	-2	-10	0	1	·	·
Cc1ccccc1Nc1nc2nonc2nc1Nc1c(C)n(C)n(-c2ccccc2)c1=O	1	5	0	1	·	·
CCOc1cc(/C=N/NC(=O)C(=O)N/N=C/c2ccc(O)c(OCC)c2)ccc1O	4	-1	0	1	·	·
Cc1ccn2c(=O)c(C(=O)Nc3cccc(Cl)c3C)cnc2c1	-36	1	0	1	·	·
Cc1cccc(CN2CCN(C3CCC(C)CC3)CC2)c1 (configuration not stated)	-15	55*	0	1	28*	18	AS interf DR=>5.5
COc1ccccc1-n1c(SCC(=O)Nc2ccc(C)cc2)nnc1-c1ccncc1	4	-16	0	-1	·	·
COc1ccccc1NC(=O)CNCCN1CCOCC1	2	86*	0	0	5	15
CN1CCN(C(=O)C2CCCN(S(=O)(=O)c3ccc(F)cc3)C2)CC1 (configuration not stated)	-5	74*	0	1	-11	-3
Cc1ccc(NC(=O)C2(N(Cc3ccccc3)C(=O)Cc3nc(N)n[nH]3)CCCCC2)cc1	9	58*	0	1	100*	100*
O=C1c2ccc(-c3nc4ccccc4c(=O)o3)cc2C(=O)N1c1ccccc1[N+](=O)[O-]	2	-9	0	-1	·	·
CCOc1ccc(CN2CCC(N3CCN(C)CC3)CC2)cc1	-1	70*	0	-1	-4	-7
Cc1cccc(-n2c(CNC(=O)c3ccc(S(=O)(=O)N4CCOCC4)cc3)nnc2SCC(=O)Nc2nc3ccccc3s2)c1	-5	-5	0	0	·	·
CCOC(=O)c1c(-c2ccc(C)cc2)csc1NC(=O)CCN1CCN(CC)CC1	-4	53*	0	0	4	3
COc1cc(CN2CCN(Cc3ccc(OC)c(OC)c3OC)CC2)cc(OC)c1	13	70*	0	0	-11	-5
c1ccc(C2CCC(N3CCN(Cc4ccccn4)CC3)CC2)cc1 (configuration not stated)	-1	68*	0	-2	9	12
O=C(Nc1nnc(S(=O)(=O)N2CCc3ccccc32)s1)c1ccco1	2	1	0	2	·	·
CCOC(=O)CCC(=O)Nc1cccc2c(NC(=O)CCC(=O)OCC)cccc12	-10	-27	0	2	·	·
SMILES	TEAD-YAP inh	MITF primary	FBW7 act	GPR151 activ	MITF inh conf	AS interf ctr	others
O=C(NC1CCN(Cc2ccccc2)CC1)c1ccc2nc(-c3cccs3)sc2c1	-1	52*	0	1	60*	1	AS interf DR=>6.4
C#CCN1C(=O)C(=O)c2cccc(C)c21	5	7	0	1	·	·
Clc1ccccc1-c1ncc2ccccn12	-31	63*	0	-1	14	36*
COc1ccccc1-c1cc(C(F)(F)F)nc(S(=O)(=O)CCCC(=O)Nc2ccc(F)c(Cl)c2)n1	-1	54*	0	1	-9	-2
CCOC(=O)c1cc(-c2ccccc2)sc1NC(=O)CCN1CCN(C)CC1	-8	58*	0	2	1	18
CC1CCCC(N2CCN(C(=O)c3ccncc3)CC2)C1 (configuration not stated)	-5	53*	0	2	-6	-5
O=[N+]([O-])c1ccccc1CN1CCC(O)CC1	-9	21	0	1	·	·
Cc1ccc(NC2=CC(c3ccc(F)cc3)N(c3ccc(C)cc3)C2=O)cc1 (configuration not stated)	-8	-12	0	2	·	·
CC1CCC(N2CCN(Cc3ccc(Cl)cc3)CC2)CC1 (configuration not stated)	-10	69*	0	-1	11	17
N#Cc1ccsc1NC(=O)CNCC1CCCO1 (configuration not stated)	-4	60*	0	-2	-3	15
O=C(c1ccccc1)c1ccc(OCCCN2CCCC2)cc1	8	53*	0	-1	0	0
c1ccc(Oc2cccc(CN3CCN(Cc4ccncc4)CC3)c2)cc1	5	69*	0	0	0	-5
CCOC(=O)C1CCN(C(=O)/C=C/c2ccc(F)cc2)CC1	-36	71*	0	0	1	-2
O=C(N/N=C/c1cccc2cccnc12)c1ccccc1	-14	57*	-2	-1	78*	100*
OCCN(Cc1ccccc1)Cc1cccc(C(F)(F)F)c1	-8	52*	0	-1	-13	-4
Cc1ccc2nc(C(C#N)C(=O)c3nc(S(C)(=O)=O)ncc3Cl)[nH]c(=O)c2c1 (configuration not stated)	8	-15	0	1	·	·
Cc1ccc(S(=O)(=O)NCC(=O)N/N=C/c2cccc([N+](=O)[O-])c2)cc1	6	16	0	0	·	·
CCOc1cc(C(=O)NC(C)(C)CC)cc(Br)c1OC	-4	2	0	0	·	·
CC(C)c1ccccc1OCC(O)CNC1CCN(Cc2ccccc2)C1 (configuration not stated)	3	69*	0	-1	-29	7
Nc1cccc2c1C(=O)N(c1ccccc1)C2=O	-6	52*	0	0	0	10
COC(=O)c1ccccc1NC(=O)CN(c1ccccc1Cl)S(C)(=O)=O	-1	5	0	2	·	·
CN(CCn1ccnc1)c1nc2nonc2nc1NCc1ccccc1	0	6	0	2	·	·
COc1ccc(-c2ncc3ccccn23)cc1OC	-49	70*	0	0	22	36*
CCn1c2ccccc2c2cc(CN3CCN(Cc4ccccc4F)CC3)ccc21	8	82*	0	-1	17	19
O=C(CN1C(=O)c2ccccc2C1=O)NCC1COc2ccccc2O1 (configuration not stated)	-1	1	0	-2	·	·
Cc1ccc2c(c1)-c1c(cnn1CC(=O)N1CCCCCC1)CO2	7	1	0	-1	·	·
O=C(NCCCN1CCOCC1)c1cc(-c2cccs2)nc2ccccc12	14	-5	0	0	·	·
